Whole data set: some 140,000 sequences, median “enrichment ratio after two sorts for PhoP signalling” near 0, cut for the highest 2% near 11. The sample as a whole holds a higher share of the highest values than the screen did.
B1: PhoQ; a variant is named by its letters at X, in order, P23837 (parent)
chain: MKKLLRLFFPLSLRVRFLLATAAVVLVLSLAYGMVALIGYSVSFDKTTFRLLRGESNLFYTLAKWENNKLHVELPENIDKQSPTMTLIYDENGQLLWAQRDVPWLMKMIQPDWLKSNGFHEIEADVNDTSLLLSGDHSIQQQLQEVREDDDDAEMTHSVAVNVYPATSRMPKLTIVVVDTIPVELKSSYMVWSWFIYVLSANLLLVIPLLWVAAWWSLRPIEALAKEVRELEEHNRELLNPATTRELTSLVRNLNRLLKSERERYDKYRTTLTDLTHSLKTPLXXLQXXLRSLRSEKMSVSDAEPVMLEQISRISQQIGYYLHRASMRGGTLLSRELHPVAPLLDNLTSALNKVYQRKGVNISLDISPEISFVGEQNDFVEVMGNVLDNACKYCLEFVEISARQTDEHLYIVVEDDGPGIPLSKREVIFDRGQRVDTLRPGQGVGLAVAREITEQYEGKIVAGESMLGGARMEVIFGRQHSAPKDE

Variants of: B1
Assay: enrichment ratio after two sorts for PhoP signalling (ratio (wild type AVST 3.29)); higher = more functional
Conditions: with PhoP (E. coli)

Row | Variant | enrichment ratio
1 | LCAS | ≤ 0.25
2 | AWQV | ≤ 0.25
3 | QRPC | ≤ 0.25
4 | IARV | ≤ 0.25
5 | HCSE | ≤ 0.25
6 | YKNC | ≤ 0.25
7 | HYGG | ≤ 0.25
8 | ESAV | 2.02
9 | LFIM | ≤ 0.25
10 | WQAC | ≤ 0.25
11 | MMIC | ≤ 0.25
12 | TQCS | 15.1
13 | TQCV | 10.8
14 | TQCG | 14.9
15 | FQCG | 1.7
16 | TQCA | 17.6
17 | TQAI | 3.21
18 | TQIE | ≤ 0.25
19 | TQPI | ≤ 0.25
20 | TQCP | ≤ 0.25
21 | TQNE | ≤ 0.25
22 | DWCG | ≤ 0.25
23 | TQCE | 87.9
24 | HAWL | ≤ 0.25
25 | SAVY | 1.85
26 | QKIT | ≤ 0.25

Row | Variant | enrichment ratio
27 | GSFP | ≤ 0.25
28 | DITR | ≤ 0.25
29 | PWHF | ≤ 0.25
30 | MSDL | ≤ 0.25
31 | NNLP | ≤ 0.25
32 | RETI | ≤ 0.25
33 | HCYR | ≤ 0.25
34 | RHMQ | ≤ 0.25
35 | WQYV | ≤ 0.25
36 | RTWF | ≤ 0.25
37 | TQTH | 6.85
38 | TQCL | 12.5
39 | TQYK | ≤ 0.25
40 | TQRL | ≤ 0.25
41 | TQEL | ≤ 0.25
42 | FQCQ | ≤ 0.25
43 | TQYS | 12.5
44 | TQCK | 1.24
45 | TQCI | 16
46 | TQCQ | 27.8
47 | SQYS | ≤ 0.25
48 | TQQP | ≤ 0.25
49 | WRPN | ≤ 0.25
50 | GCIS | 2.07
51 | PPWA | ≤ 0.25
52 | HQSY | ≤ 0.25

Row | Variant | enrichment ratio
53 | RKAR | ≤ 0.25
54 | MEHS | ≤ 0.25
55 | EHIP | ≤ 0.25
56 | TQYE | 35.7
57 | TQSK | ≤ 0.25
58 | TQWI | 1.91
59 | RNCT | ≤ 0.25
60 | NQYE | ≤ 0.25
61 | TQYI | ≤ 0.25
62 | HDSA | ≤ 0.25
63 | TQCT | 12.5
64 | TQWA | 17.1
65 | WQCT | ≤ 0.25
66 | NVSA | ≤ 0.25
67 | TQSA | 19.8
68 | GFAI | ≤ 0.25
69 | GLPN | ≤ 0.25
70 | GAFM | ≤ 0.25
71 | EVEQ | ≤ 0.25
72 | FEQI | ≤ 0.25
73 | YIWG | ≤ 0.25
74 | TQTG | 5.83
75 | TQSI | 11.7
76 | TQRK | ≤ 0.25
77 | WSSI | ≤ 0.25
78 | TEFF | 6.49

Row | Variant | enrichment ratio
79 | MCRI | ≤ 0.25
80 | HPLE | ≤ 0.25
81 | MEVE | ≤ 0.25
82 | TEYE | ≤ 0.25
83 | MELE | ≤ 0.25
84 | TEVE | 11.6
85 | TELE | 11.2
86 | RSQR | ≤ 0.25
87 | YMEV | ≤ 0.25
88 | TDVI | 11.8
89 | GDTM | 4.42
90 | GDDV | ≤ 0.25
91 | GDVA | ≤ 0.25
92 | GDNY | ≤ 0.25
93 | GDYM | ≤ 0.25
94 | GDVM | 28.9
95 | GDVI | 20
96 | FDVI | ≤ 0.25
97 | GDIV | 8.68
98 | GDTV | 13.7
99 | LTVI | ≤ 0.25
100 | INWI | ≤ 0.25
101 | VNRI | ≤ 0.25
102 | NHGQ | ≤ 0.25
103 | MSWY | 5.91
104 | SPRG | ≤ 0.25

Row | Variant | enrichment ratio
105 | PPYC | ≤ 0.25
106 | HEPW | ≤ 0.25
107 | EAAS | ≤ 0.25
108 | SSII | 16.3
109 | SPAV | ≤ 0.25
110 | SSAV | 12.9
111 | SSWV | 0.518
112 | KSII | ≤ 0.25
113 | SSMV | 18.9
114 | SSYV | 1.11
115 | SSIV | 14.2
116 | SSID | ≤ 0.25
117 | SSAE | 10.5
118 | SSPV | 1.03
119 | KSIV | ≤ 0.25
120 | EHMI | ≤ 0.25
121 | WWKN | ≤ 0.25
122 | YRIR | ≤ 0.25
123 | HENW | ≤ 0.25
124 | GDFP | ≤ 0.25
125 | WFHL | ≤ 0.25
126 | EAAQ | ≤ 0.25
127 | NSIS | ≤ 0.25
128 | SSMI | 19
129 | SSIS | 11.9
130 | SSIM | 18.4

Row | Variant | enrichment ratio
131 | SSIE | ≤ 0.25
132 | AQIS | 13
133 | SCIM | 3.17
134 | KSIS | ≤ 0.25
135 | SSMR | ≤ 0.25
136 | SSMD | 3.52
137 | ADIS | ≤ 0.25
138 | AQIV | 9.59
139 | ASCT | 11.1
140 | DRDN | ≤ 0.25
141 | ADGC | ≤ 0.25
142 | QENS | ≤ 0.25
143 | MSVE | ≤ 0.25
144 | VCLI | 5.48
145 | TNQT | 7.38
146 | SSMF | 12.7
147 | SSEL | 0.485
148 | SSIL | 12.3
149 | SQIS | 13.9
150 | DPIS | ≤ 0.25
151 | SSMS | 11.7
152 | SQIV | 5.01
153 | KSMF | ≤ 0.25
